Measured values from PubChem BioAssay (Tox21).
Unmarked numbers belong to inactive results. Inconclusive results are not listed. Entries that show only a call come without a potency. Active and inactive are the calls of the source. Unless noted, the call rests on the fitted dose curve.

Experiments:
[1] = Nuclear factor erythroid 2-related factor 2/antioxidant responsive element (Nrf2/ARE) small molecule agonists: qHTS cell viability counter screen in human keratinocytes (AID 1919968; active means well fitted curve in the direction sought with a large enough effect in the repeat runs; an effect the other way counts as inactive or inconclusive; further: nearly all actives have a fitted effect of over 55% in size; further: potency means the concentration at half of the fitted maximal effect)
Summary of the method: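 KeratinoSens cells (HaCaT keratinocytes stably carrying an ARE-luciferase reporter) were seeded at 1,500 cells/well and rested 5 h at 37 C/5% CO2. They were then exposed to compounds in DMSO for 23 h. Viability was read by CellTiter-Fluor fluorescence after 1 h.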

[2] = Nuclear factor erythroid 2-related factor 2/antioxidant responsive element (Nrf2/ARE) small molecule agonists: luciferase reporter gene qHTS assay in human keratinocytes (AID 1919969); further: nearly all actives have a fitted effect of over 35% in size; further: potency means the concentration at half of the fitted maximal effect
[3] = biological target: Gonadotropin-releasing hormone receptor (Homo sapiens) (UniProt P30968); assay: Human gonadotropin-releasing hormone receptor (GnRHR) small molecule agonists, calcium flux assay in GnRHR-HEK293 cells (AID 1920063); further: nearly all actives have a fitted effect of over 35% in size
Summary of the method: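 HEK293 cells stably expressing human GnRHR were plated 18 h at 37 °C, loaded with calcium dye 1 h at 37 °C, then given compound in agonist mode; fluorescence (Ex/Em 480/540) read kinetically for 3 min at 1 s intervals.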

[4] = biological target: KiSS-1 receptor (Homo sapiens) (UniProt Q969F8); assay: Human kisspeptin (KISS1R) small molecule agonists, calcium flux assay in KISS1R-HEK293 cells (AID 1920064; active means well fitted curve in the direction sought with a large enough effect in the repeat runs; an effect the other way counts as inactive or inconclusive)
Summary of the method: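 HEK293 cells stably expressing human KISS1R were plated 18 h at 37 °C, loaded with calcium dye for 1 h at 37 °C, then given compound by pin tool. Fluorescence (Ex/Em 480/540) was read kinetically for 3 min.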

[5] = G protein-coupled receptor (GPCR) small molecule agonists, calcium flux assay: HEK293 wild type cell line counter screen (AID 1920065)
Summary of the method: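 Cells were plated and cultured 18 h at 37 C/5% CO2, then loaded with calcium dye for 1 h at 37 C. Compounds in DMSO were pin-transferred in agonist mode, and fluorescence (Ex/Em 480/540) was read kinetically for 3 min at 1 s intervals.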

[6] = p53 small molecule agonists, cell-based qHTS assay with human liver microsomes (AID 1963577); further: potency means the concentration at half of the fitted maximal effect
Summary of the method: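 Metabolically competent format: test substances, human liver microsomes and NADPH (both 0.5 mg/mL final) incubated with p53RE-bla cells 16 h at 37 C. Beta-lactamase reporter signal then quantified by fluorescence.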

[7] = p53 small molecule agonists, cell-based qHTS assay with rat liver microsomes (AID 1963578)
Summary of the method: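 Each plate received p53RE-bla cells, then compound, then rat liver microsomes and NADPH (both 0.5 mg/mL final). Plates were held 16 h at 37 C, and beta-lactamase activity was detected with LiveBLAzer over 2 h.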

[8] = p53 small molecule agonists, cell-based qHTS assay with human liver microsomes: qHTS cell viability counter screen (AID 1963579); further: nearly all actives have a fitted effect of over 45% in size; further: potency means the concentration at half of the fitted maximal effect
Summary of the method: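 Tox21 library compounds, delivered from DMSO stocks, were tested on p53RE-bla cells together with 0.5 mg/mL human liver microsomes and 0.5 mg/mL NADPH (final) over 16 h at 37 C; CellTiter-Glo luminescence served as the cytotoxicity measure.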

[9] = p53 small molecule agonists, cell-based qHTS assay with rat liver microsomes: qHTS cell viability counter screen (AID 1963580); further: nearly all actives have a fitted effect of over 45% in size; further: potency means the concentration at half of the fitted maximal effect
Summary of the method: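 p53RE-bla HCT-116 cells (4,000/well) rested 5 h at 37 C, then given Tox21 compounds in DMSO with rat liver microsomes (0.5 mg/mL final) plus NADPH (0.5 mg/mL final) for 16 h at 37 C. Viability read by CellTiter-Glo luminescence after 30 min at room temperature.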

[10] = p53 small molecule agonists, cell-based qHTS assay: qHTS cell viability counter screen (AID 1963581); further: nearly all actives have a fitted effect of over 45% in size
Summary of the method: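 p53RE-bla HCT-116 cells were exposed to compounds for 16 h at 37 C; after the beta-lactamase FRET read in the same wells, CellTiter-Glo was added and luminescence (intracellular ATP) read after 30 min at room temperature.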

[11] = cAMP Responsive Elements (CRE) small molecule antagonists, cell-based qHTS assay (AID 1963591; active means well fitted inhibition curve with a large enough effect in the signal ratio in the repeat runs, not every such curve was filed as active; the % refers to the signal ratio)
Summary of the method: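 CRE-bla HEK293T cells were plated 18 h at 37 °C/5% CO2, pinned with compound in DMSO, then stimulated with NKH477 at 0.25 uM final for 3 h. LiveBLAzer B/G FRET substrate was added and plates incubated 2 h at room temperature.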

[12] = biological target: Beta-2 adrenergic receptor (Homo sapiens) (UniProt P07550); assay: Adrenergic beta2 receptor (ADRB2) small molecule antagonists, cell-based qHTS assay (AID 1963592); further: nearly all actives have a fitted effect of over 50% in size; further: potency means the concentration at half of the fitted maximal effect
Summary of the method: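 Cells (CHO, stable ADRB2 overexpression) incubated 18-20hr at 37C; compounds added from DMSO; agonist mix (1nM isoproterenol, 100uM IBMX, 25uM Ro-20-1724) added; 0.5hr RT; d2-cAMP and anti-cAMP-cryptate added; 1hr RT; 665/615 nm read.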

[13] = biological target: D(2) dopamine receptor (Homo sapiens) (UniProt P14416); assay: Dopamine D2 receptor (DRD2) small molecule agonists, cell-based qHTS assay (AID 1963594); further: nearly all actives have a fitted effect of over 35% in size
Summary of the method: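 HEK293 cells stably expressing DRD2 were cultured 24 h at 37 C, then given Ro20-1724 (0.1 mM final) and compounds for 10 min at room temperature. NKH477 (200nM) was then added for 30 min. cAMP was read by HTRF.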

[14] = biological target: D(2) dopamine receptor (Homo sapiens) (UniProt P14416); assay: Dopamine D2 receptor (DRD2) small molecule antagonists, cell-based qHTS assay (AID 1963595; active means well fitted inhibition curve with a large enough effect in the signal ratio in the repeat runs, with a control signal flat; the % refers to the signal ratio; further: potency means the concentration at half of the fitted maximal effect)
Summary of the method: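 Readout: HTRF cAMP, cAMP-d2 competing with cellular cAMP for anti-cAMP cryptate, read after 1 h. Cells: DRD2-HEK293. Conditions: 0.1 mM Ro20-1724, 12 nM quinpirole, 200 nM NKH477, 30 min RT.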

[15] = biological target: Beta-2 adrenergic receptor (Homo sapiens) (UniProt P07550); assay: Adrenergic beta2 receptor (ADRB2) small molecule agonists, cell-based qHTS assay (AID 1963593);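 further: CHO cells stably overexpressing human ADRB2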
Summary of the method: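 CHO cells stably over-expressing ADRB2 were plated overnight at 37C, then dosed with compounds plus a stimulation mix containing 100uM IBMX and 25uM Ro-20-1724 for 0.5hr at room temperature. cAMP was measured by HTRF competition, 1hr.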

[16] = biological target: 5-hydroxytryptamine receptor 2A (Homo sapiens) (UniProt P28223); assay: 5-hydroxytryptamine receptor 2A (HTR2A) small molecule antagonists, cell-based qHTS assay (AID 1963586); further: nearly all actives have a fitted effect of over 45% in size
Summary of the method: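 Antagonist-mode intracellular calcium assay: DOI (4 nM) added after 5 min compound pre-incubation at room temperature to dye-loaded HTR2A-CHO cells. Fluorescence followed for 3 min, sampled every second.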

[17] = biological target: 5-hydroxytryptamine receptor 2A (Homo sapiens) (UniProt P28223); assay: 5-hydroxytryptamine receptor 2A (HTR2A) small molecule agonists, cell-based qHTS assay (AID 1963587); further: nearly all actives have a fitted effect of over 30% in size
Summary of the method: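 HTR2A-CHO cells, plated 18 h at 37 C/5% CO2, dye-loaded 1 h at 37 C; compounds in DMSO added by pin tool (agonist mode). Intracellular calcium flux read as kinetic fluorescence on FDSS over 2 min at 1 s intervals.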

[18] = biological target: Muscarinic acetylcholine receptor M1 (Homo sapiens) (UniProt P11229); assay: Cholinergic receptor muscarinic 1 (CHRM1) small molecule antagonists, cell-based qHTS assay (AID 1963588); further: nearly all actives have a fitted effect of over 40% in size
Summary of the method: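 CHRM1-CHO calcium-flux assay, antagonist mode. Cells were seeded 18 h, dye-loaded 1 h at 37 C and given compound for 5 min at RT, then acetylcholine was added at 50nM. FDSS fluorescence was read 3 min; 15 concentrations, three runs.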

[19] = biological target: Muscarinic acetylcholine receptor M1 (Homo sapiens) (UniProt P11229); assay: Cholinergic receptor muscarinic 1 (CHRM1) small molecule agonists, cell-based qHTS assay (AID 1963589); further: nearly all actives have a fitted effect of over 35% in size
Summary of the method: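 CHO cells stably expressing human CHRM1, seeded 18 h at 37 C/5% CO2, dye-loaded 1 h at 37 C, then given compound in agonist mode; intracellular calcium fluorescence read kinetically at 1 s intervals. Fifteen concentrations, three independent runs.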

[20] = cAMP Responsive Elements (CRE) small molecule agonists, cell-based qHTS assay (AID 1963590)
Summary of the method: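 CRE-bla HEK 293T cells in DMEM with 10% dialyzed FBS, NEAA, pyruvate and 25 mM HEPES were plated 18 h at 37 C/5% CO2, then exposed to compounds in DMSO for 3 h before LiveBLAzer B/G FRET substrate addition.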

Chain of D(2) dopamine receptor (Homo sapiens) (P14416 whole entry, looked up): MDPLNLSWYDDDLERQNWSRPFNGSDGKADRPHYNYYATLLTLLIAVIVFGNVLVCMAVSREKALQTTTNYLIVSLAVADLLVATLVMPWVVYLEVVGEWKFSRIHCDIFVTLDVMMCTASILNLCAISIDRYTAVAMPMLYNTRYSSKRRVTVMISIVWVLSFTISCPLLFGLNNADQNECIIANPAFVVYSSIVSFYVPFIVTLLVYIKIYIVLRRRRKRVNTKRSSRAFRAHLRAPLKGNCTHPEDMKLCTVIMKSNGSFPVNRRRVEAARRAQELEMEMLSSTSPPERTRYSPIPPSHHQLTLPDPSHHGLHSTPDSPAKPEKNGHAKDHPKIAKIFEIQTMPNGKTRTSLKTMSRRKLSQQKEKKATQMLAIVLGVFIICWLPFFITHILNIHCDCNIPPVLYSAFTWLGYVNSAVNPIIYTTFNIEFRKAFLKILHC
Chain of Muscarinic acetylcholine receptor M1 (Homo sapiens) (P11229 whole entry, looked up): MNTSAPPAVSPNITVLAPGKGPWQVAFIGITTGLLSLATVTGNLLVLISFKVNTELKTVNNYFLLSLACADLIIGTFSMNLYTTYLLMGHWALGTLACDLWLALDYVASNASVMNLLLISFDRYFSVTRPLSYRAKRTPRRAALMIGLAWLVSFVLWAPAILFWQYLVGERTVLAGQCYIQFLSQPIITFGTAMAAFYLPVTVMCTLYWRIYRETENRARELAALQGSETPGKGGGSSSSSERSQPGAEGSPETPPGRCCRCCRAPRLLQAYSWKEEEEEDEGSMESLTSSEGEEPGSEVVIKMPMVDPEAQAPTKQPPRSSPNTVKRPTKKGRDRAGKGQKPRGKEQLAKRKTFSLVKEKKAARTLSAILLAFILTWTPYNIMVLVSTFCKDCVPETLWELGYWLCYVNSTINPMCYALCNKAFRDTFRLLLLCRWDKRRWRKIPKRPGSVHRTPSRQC
Chain of Beta-2 adrenergic receptor (Homo sapiens) (P07550 whole entry, looked up): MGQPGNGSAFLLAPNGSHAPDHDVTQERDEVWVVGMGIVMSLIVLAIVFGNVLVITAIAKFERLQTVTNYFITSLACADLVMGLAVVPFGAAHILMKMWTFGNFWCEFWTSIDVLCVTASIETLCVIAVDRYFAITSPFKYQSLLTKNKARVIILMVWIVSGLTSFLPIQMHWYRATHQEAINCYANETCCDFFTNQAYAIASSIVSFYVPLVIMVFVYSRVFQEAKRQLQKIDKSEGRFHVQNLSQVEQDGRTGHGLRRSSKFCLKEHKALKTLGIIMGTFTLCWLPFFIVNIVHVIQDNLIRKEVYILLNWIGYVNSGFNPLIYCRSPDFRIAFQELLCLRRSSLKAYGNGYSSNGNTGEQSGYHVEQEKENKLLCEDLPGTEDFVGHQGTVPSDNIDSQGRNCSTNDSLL
Chain of Gonadotropin-releasing hormone receptor (Homo sapiens) (P30968 whole entry, looked up): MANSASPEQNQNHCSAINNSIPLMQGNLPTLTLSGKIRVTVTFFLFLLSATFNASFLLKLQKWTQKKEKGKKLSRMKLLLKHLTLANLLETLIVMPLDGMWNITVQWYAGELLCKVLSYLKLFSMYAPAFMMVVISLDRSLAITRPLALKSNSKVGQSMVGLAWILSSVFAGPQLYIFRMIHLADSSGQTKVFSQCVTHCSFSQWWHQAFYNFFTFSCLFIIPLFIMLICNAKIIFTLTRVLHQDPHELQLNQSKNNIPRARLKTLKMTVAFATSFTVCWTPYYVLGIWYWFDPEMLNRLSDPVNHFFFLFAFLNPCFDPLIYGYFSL
Chain of 5-hydroxytryptamine receptor 2A (Homo sapiens) (P28223 whole entry, looked up): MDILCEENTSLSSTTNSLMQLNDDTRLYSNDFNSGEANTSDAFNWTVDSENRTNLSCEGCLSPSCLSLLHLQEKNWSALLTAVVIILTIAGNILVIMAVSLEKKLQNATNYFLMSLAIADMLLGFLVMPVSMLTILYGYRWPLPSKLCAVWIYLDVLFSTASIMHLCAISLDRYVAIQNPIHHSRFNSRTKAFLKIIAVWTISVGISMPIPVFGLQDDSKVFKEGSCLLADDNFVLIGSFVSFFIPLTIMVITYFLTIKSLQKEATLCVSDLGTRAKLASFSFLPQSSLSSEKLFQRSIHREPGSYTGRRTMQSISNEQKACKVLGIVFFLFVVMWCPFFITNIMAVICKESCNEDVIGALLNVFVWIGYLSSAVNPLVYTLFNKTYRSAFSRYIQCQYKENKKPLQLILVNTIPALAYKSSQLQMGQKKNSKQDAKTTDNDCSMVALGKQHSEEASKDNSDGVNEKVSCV
Chain of KiSS-1 receptor (Homo sapiens) (Q969F8 whole entry, looked up): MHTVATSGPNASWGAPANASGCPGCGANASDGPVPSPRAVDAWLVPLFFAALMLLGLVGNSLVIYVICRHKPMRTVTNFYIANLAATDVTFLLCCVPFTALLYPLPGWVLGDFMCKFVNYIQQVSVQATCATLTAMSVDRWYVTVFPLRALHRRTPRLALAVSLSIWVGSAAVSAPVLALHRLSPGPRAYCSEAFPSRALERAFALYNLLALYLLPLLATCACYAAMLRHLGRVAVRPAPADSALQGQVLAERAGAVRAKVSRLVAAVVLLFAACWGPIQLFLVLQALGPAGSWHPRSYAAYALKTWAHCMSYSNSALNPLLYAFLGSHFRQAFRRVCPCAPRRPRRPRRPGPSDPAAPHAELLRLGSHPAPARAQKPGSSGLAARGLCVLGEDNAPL

Structure (SMILES) | Potency [1] | Potency [2] | Potency [3] | outcome [4] | outcome [5] | Potency [6] | Potency [7] | Potency [8] | Potency [9] | Potency [10] | Potency [11] | Potency [12] | Potency [13] | Potency [14] | Potency [15] | Potency [16] | Potency [17] | Potency [18] | Potency [19] | Potency [20]
COc1cc(N)c(Cl)cc1C(=O)NC1CCN(CCCOc2ccc(F)cc2)CC1OC (configuration not stated) | inactive | inactive | inactive | inactive | inactive | inactive | inactive | inactive | inactive | inactive | inactive | 23.7 µM (active) | inactive | 11.9 µM (active) | – | – | – | – | – | –
CN1CCN(CCCN2c3ccccc3Sc3ccc(Cl)cc32)CC1 | inactive | inactive | inactive | inactive | inactive | inactive | inactive | inactive | inactive | inactive | – | – | inactive | – | inactive | – | – | – | – | –
CC(C)(C)c1cc(CCC(=O)NN)cc(C(C)(C)C)c1O | inactive | inactive | inactive | inactive | inactive | inactive | inactive | inactive | inactive | inactive | inactive | inactive | inactive | – | – | inactive | inactive | inactive | inactive | inactive
C[Si](NC1CCCCC1)(NC1CCCCC1)NC1CCCCC1 | inactive | inactive | inactive | inactive | inactive | inactive | inactive | inactive | inactive | inactive | – | inactive | inactive | – | – | inactive | inactive | inactive | inactive | –
O=C(O)c1cccc(Cl)n1 | inactive | 68.6 µM (active) | inactive | inactive | inactive | inactive | inactive | 40.8 µM (active) | inactive | inactive | inactive | inactive | inactive | inactive | inactive | inactive | inactive | – | – | –
CCCCCCCCCCCC[N+](C)(C)CCCCCCCCCCCC | 24.3 µM (active) | inactive | inactive | inactive | inactive | inactive | inactive | inactive | 40.8 µM (active) | inactive | – | inactive | inactive | 43.3 µM (active) | – | inactive | inactive | inactive | inactive | –
Clc1ccc2n[nH]nc2c1 | inactive | inactive | inactive | inactive | inactive | 28.9 µM (active) | inactive | inactive | inactive | inactive | – | inactive | inactive | inactive | inactive | inactive | inactive | – | inactive | inactive
